This is part of a sample that, as a whole, favours compounds with a hit. Of some 83,000 tested, about 20% had one in any assay.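 Cell lines were cultured in 96-well plates, exposed to a single compound concentration, and assessed for percent growth 48 hours later.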 Activity calls are given as the source filed them. The calls were made as follows: active = growth percent below 10; inactive = the rest.
Assays:
Assay in all cases: NCI-60 one-dose screen, 48 h (100 = growth as untreated, 0 = no growth, -100 = all killed)
Settings in all cases: 10 µM unless noted
[1] = test system: SR leukemia
[2] = test system: RPMI-8226 leukemia
[3] = test system: OVCAR-8 ovarian
[4] = test system: OVCAR-5 ovarian
[5] = test system: OVCAR-4 ovarian
[6] = test system: SK-OV-3 ovarian
[7] = test system: IGROV1 ovarian
[8] = test system: OVCAR-3 ovarian
[9] = test system: HS 578T breast
[10] = test system: NCI/ADR-RES ovarian
[11] = test system: T-47D breast
[12] = test system: BT-549 breast
[13] = test system: MDA-MB-435 melanoma
[14] = test system: SW-620 colon
[15] = test system: MCF7 breast
[16] = test system: HCT-116 colon
[17] = test system: HCC-2998 colon
[18] = test system: KM12 colon

Measured: growth

Cc1ccc(O)c(NC(=O)c2ccc(CNc3ccnc(C(F)(F)F)c3)cc2)c1
inactive: [1] 36.4% | [2] 15.2% | [3] 69.6% | [4] 76.9% | [5] 53.1% | [6] 82% | [7] 51.4% | [8] 140% | [9] 85.4% | [10] 50.3% | [11] 82.3% | [12] 52.3% | [13] 39.6% | [14] 87% | [15] 37.6% | [16] 66.4% | [17] 27.7% | [18] 72.3%

CC12CCC(/C(=C/NNc3ccc([N+](=O)[O-])cc3[N+](=O)[O-])C1=O)C2(C)C (stereo not drawn)
inactive: [1] 56.5% | [2] 73.8% | [3] 72.7% | [4] 74.5% | [5] 74.2% | [6] 89.6% | [7] 68.6% | [8] 87.4% | [9] 110% | [10] 76.5% | [11] 56.8% | [12] 69.4% | [13] 70.5% | [14] 64.8% | [15] 50.6% | [16] 50.7% | [17] 93.4% | [18] 90.7%

CCN1C(=O)N(CC)C2C1NN=c1s/c(=C\c3ccccc3Br)c(=O)n12 (stereo not drawn)
inactive: [1] 13.6% | [2] 15.5% | [4] 28% | [5] 49.7% | [6] 38.1% | [7] 16.9% | [9] 16.1% | [11] 85.5% | [12] 16.3% | [14] 20.3% | [15] 13.6% | [17] 10.7% | [18] 10.3%
active: [3] 1.17% | [8] 2.96% | [10] 7.75% | [13] -15.7% | [16] 6.2%

COc1cc(/C=C2\CN(S(=O)(=O)c3ccc(C)cc3)C/C(=C\c3cc(CN4CCCCC4)c(O)c(OC)c3)C2=O)cc(CN2CCCCC2)c1O
inactive: [6] 115% | [11] 33.8%
active: [1] -14.6% | [2] -39.3% | [3] -66.4% | [4] -86.5% | [5] -72.7% | [7] -67% | [8] -89.4% | [9] -33.4% | [10] -47.2% | [12] -49% | [13] -82.6% | [14] -77.5% | [15] -74.4% | [16] -70.6% | [17] -87.2% | [18] -85.2%

N#Cc1c(Nc2ccc(F)cc2)n[nH]c1-c1cccs1
inactive: [1] 107% | [2] 97.3% | [3] 105% | [4] 100% | [5] 92% | [6] 115% | [7] 71.8% | [8] 109% | [9] 101% | [10] 100% | [11] 86% | [12] 98.3% | [13] 99.5% | [14] 101% | [15] 80.9% | [16] 100% | [17] 98.6% | [18] 98.1%

Nc1n[nH]c2ccc([C@@H]3Nc4cc5[nH]ncc5cc4[C@H]4C5CCC(C5)[C@@H]34)cc12 (stereo partly drawn)
inactive: [1] 20% | [3] 29.7% | [4] 31.2% | [5] 43.3% | [6] 52.8% | [7] 22.7% | [9] 32% | [10] 21.6% | [11] 51.9% | [12] 11.3% | [14] 21.6% | [15] 12.3% | [17] 18.1% | [18] 15.6%
active: [2] 5.15% | [8] -27.6% | [13] -41.2% | [16] 8.92%

CC1COCC(C)N1C1=C(Cl)C(=O)c2ccccc2C1=O (stereo not drawn)
active: [5] -4.76% | [11] -55.2% | [16] -9.39%
inactive: [1] 41.6% | [2] 52.5% | [3] 47.4% | [4] 106% | [6] 95.9% | [7] 50.4% | [8] 46.1% | [9] 100% | [10] 76.8% | [12] 76% | [13] 29.6% | [14] 42.6% | [15] 50.8% | [17] 101% | [18] 89%

Cn1c(O)c(C(/C=C/c2ccccc2)=Nc2ccccc2N)c(=O)n(C)c1=O
inactive: [2] 58.7% | [3] 107% | [4] 83.4% | [5] 101% | [6] 110% | [7] 77.4% | [8] 105% | [9] 110% | [10] 96.5% | [11] 85.5% | [12] 121% | [13] 95.5% | [14] 106% | [15] 99% | [16] 56.7% | [17] 90% | [18] 107%
active: [1] -19.7%

C=CCn1c(SCC(=O)Nc2ccc(C(=O)/C=C/c3ccc(OC)cc3)cc2)nnc1-c1ccccc1
active: [2] 5.8% | [16] 9.87%
inactive: [1] 85.3% | [3] 101% | [4] 82.7% | [5] 77.4% | [6] 106% | [7] 84.9% | [8] 89.5% | [9] 100% | [10] 89.1% | [11] 57.3% | [12] 43.8% | [13] 49% | [14] 97.7% | [15] 20% | [17] 102% | [18] 82.6%

CCOC(=O)Nc1nc2ccc(SCC(C)C)cc2s1
inactive: [1] 12.5% | [2] 32.3% | [3] 49.1% | [4] 50.2% | [5] 95.3% | [6] 28.6% | [7] 51.1% | [9] 30.3% | [10] 14.1% | [11] 24.3% | [12] 47.1% | [13] 104% | [14] 33.8% | [15] 20.6% | [16] 31.4% | [17] 75% | [18] 34.4%
active: [8] -16.4%

Cn1cc(-c2nn3cc(-c4ccccc4)nc3s2)c2ccccc21
active: [13] -1.83%
inactive: [1] 13.2% | [2] 91.2% | [3] 89.4% | [4] 70.5% | [5] 63.6% | [6] 68.7% | [7] 52.1% | [8] 72.7% | [9] 62.3% | [10] 70.5% | [11] 59.6% | [12] 78.1% | [14] 43.7% | [15] 55.6% | [16] 69.3% | [17] 86% | [18] 41.6%

CN1CCN(c2ccc3c(c2)nc(NNC(=O)c2cnccn2)c2cccn23)CC1
inactive: [1] 15% | [2] 45.3% | [3] 20.9% | [4] 49.3% | [5] 25% | [6] 32.5% | [7] 15.6% | [8] 13.9% | [9] 75.4% | [10] 16.9% | [11] 37.9% | [12] 41.2% | [13] 32.6% | [14] 34.1% | [15] 13.8% | [16] 23.1% | [17] 47.8% | [18] 19.3%

Cc1cccc(N2CCN(C(=S)c3ccc4c(c3)OCO4)CC2)c1
inactive: [1] 16.9% | [2] 20% | [3] 27.6% | [4] 50.3% | [5] 66.6% | [6] 19.2% | [7] 31.3% | [11] 32.9% | [12] 32.9% | [15] 12.5% | [16] 13.6% | [17] 13.2% | [18] 21.5%
active: [8] -33.9% | [9] -27.7% | [10] -18.6% | [13] -20.9% | [14] 8.2%

CCCCCCCC/C=C\CCCCCCCCOc1ccc(CC(=O)NCC[N+](C)(C)C)cc1
inactive: [1] 62.4% | [2] 40.9% | [3] 54.8% | [4] 27.5% | [5] 72.2% | [6] 93.6% | [8] 83.3% | [9] 76.7% | [10] 94.4% | [11] 85% | [12] 74.3% | [13] 86.5% | [14] 74.2% | [15] 73.7% | [16] 68.2% | [17] 43.1% | [18] 35.7%
active: [7] 6.27%

COc1cccc2c(N=NC(=O)c3ccc(S(N)(=O)=O)cc3)c(O)[nH]c12
inactive: [1] 81.2% | [2] 103% | [3] 102% | [4] 106% | [5] 96.8% | [6] 107% | [7] 101% | [8] 114% | [9] 101% | [10] 105% | [11] 92.9% | [12] 94.3% | [13] 100% | [14] 94.8% | [15] 91.1% | [16] 99.4% | [17] 113% | [18] 101%

O=C(CCCCl)NNc1nccc(Nc2ccc(S(=O)(=O)Nc3ccncc3)cc2)n1
inactive: [1] 95% | [2] 104% | [3] 106% | [4] 103% | [5] 101% | [6] 101% | [7] 101% | [8] 104% | [9] 112% | [10] 99.8% | [11] 94.1% | [12] 120% | [13] 107% | [14] 113% | [15] 93.4% | [16] 97.1% | [17] 103% | [18] 101%

— PubChem BioAssay (NCI)
